Screening data deposited in PubChem BioAssay by National Center for Advancing Translational Sciences (NCATS).
The list is not random: actives were taken first. Their share in the collection is about 12%.
Sfp inh: inhibitors of Bacillus subtilis Sfp phosphopantetheinyl transferase; Potency, µM, most hits filed as inhibitors; hit rate 3.5% among 310,000; Biochemical Sfp PPTase activity, qHTS; AID 1490;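 note: the enzyme is Sfp with the accession as filed and its product quenches rhodamine fluorescence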
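With Hepes-Na pH 7.6 buffer containing 10 mM MgCl2, Sfp (15 nM) modified BHQ-2-YbbR (12.5 uM) using rhodamine-CoA (5 uM). Two reads 30 minutes apart at 525/598 nm yielded each well's rate.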
HP1b binding inh: blocks HP1-beta chromodomain binding to methylated histone tails | Potency, µM (top dose mostly 114 µM), hits mostly inhibitors | AlphaScreen HP1-beta / biotin-H3K9me3 peptide binding | P83916 | AID 540317 | hit rate 0.56% among 390,000; note: nearly all actives have a fitted effect of over 70% in size
Target sequence (P83916 whole entry, looked up): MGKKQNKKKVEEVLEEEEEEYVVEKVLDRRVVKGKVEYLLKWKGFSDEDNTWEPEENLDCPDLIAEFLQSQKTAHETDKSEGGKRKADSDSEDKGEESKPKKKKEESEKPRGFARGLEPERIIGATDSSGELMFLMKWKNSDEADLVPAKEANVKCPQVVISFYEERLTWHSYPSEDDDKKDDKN
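Compound inhibition of the preformed complex between 50 nM HP1-beta and 50 nM biotinylated H3K9me3 peptide was read by AlphaScreen. Buffer was PBS pH 7.4 with 0.01% Tween-20. Incubations ran 30 min at room temperature, with 10 ug/mL donor/acceptor beads.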
BAZ2B block: BAZ2B (human) inhibition; Q9UIF8; AlphaScreen BAZ2B-H3K14Ac peptide displacement; Potency, µM (titrated, usually from 114 µM), actives largely listed as inhibitors; hit rate 4.4% among 360,000; note: nearly all actives have a fitted effect of over 60% in size
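Protein-peptide AlphaScreen: BAZ2B 50 nM, b-H3K14Ac 50 nM, 1x PBS pH 7.4 + 0.01% Tween-20. Preincubation 30 min RT; cpd 30 min RT (top 110 uM); beads 20 min RT, light-protected.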
G9a inh: inhibitors of human histone lysine methyltransferase G9a | AID 504332 | G9a H3K9 monomethylation, AlphaScreen, 2 h | Potency, µM (doses to about 102 µM), hits mostly inhibitors | hit rate 8.8% among 350,000 | Q96KQ7; note: nearly all actives have a fitted effect of over 75% in size
Target sequence (Q96KQ7 913-1193 limits assumed): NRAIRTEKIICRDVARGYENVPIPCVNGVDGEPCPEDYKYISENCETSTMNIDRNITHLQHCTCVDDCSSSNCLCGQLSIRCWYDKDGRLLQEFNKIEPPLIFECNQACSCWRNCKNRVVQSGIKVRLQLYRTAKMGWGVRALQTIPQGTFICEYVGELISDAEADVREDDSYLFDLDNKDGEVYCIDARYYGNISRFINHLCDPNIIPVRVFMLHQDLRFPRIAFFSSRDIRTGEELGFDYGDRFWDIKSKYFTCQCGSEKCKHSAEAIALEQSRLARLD
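AlphaScreen read-out: biotin-H3K9 peptide (500 nM) methylation by 20 nM enzyme with 20 uM SAM, 2 h at room temperature after 15 min compound preincubation; anti-monomethyl H3K9 antibody plus donor/acceptor beads, 10 min dark.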
PLK1 PBD block: PLK1 (human) polo-box domain binding inhibition | P53350 | Plk1 PBD binding of FITC phosphopeptide, fluorescence polarization | Potency, µM, hits mostly inhibitors | hit rate 2.8% among 360,000 | AID 720504; note: series mostly up to about 57 µM; nearly all actives have a fitted effect of over 65% in size
JMJD2A Tudor: inhibitors of human JMJD2A Tudor domain; O75164; AlphaScreen JMJD2A-Tudor / H3K4me3 peptide binding; Potency, µM (series often up to 114 µM), actives largely listed as inhibitors; hit rate 4.4% among 390,000; note: nearly all actives have a fitted effect of over 50% in size
Hits are given with their value; [ ] = remark or other dose. Calls come from the whole dose curve; as a rule, active = well fitted curve in the direction sought with a large enough effect; inconclusive = small, poorly fitted or top-dose-only effect, or another doubt; inactive = no such curve, though single readings can be large; an effect the other way counts as inactive or inconclusive.

Results for CCOC(=O)c1c(NC(=O)c2cc(=O)c3cc(C)ccc3o2)sc2c1CCCC2 ?
HP1b binding inh: inactive; BAZ2B block: inactive; G9a inh: inactive; JMJD2A Tudor: inactive

Results for C=CCN(CC=C)S(=O)(=O)c1ccc(C(=O)Nc2nnc(COC)o2)cc1 ?
Sfp inh: inactive; HP1b binding inh: inactive; BAZ2B block: inconclusive; G9a inh: inactive[12.7 µM]; PLK1 PBD block: inactive; JMJD2A Tudor: inactive

Results for CCC(CC)C(=O)N(C)c1c(C)nc2c(OCc3cccc(Cl)c3)cccn12 ?
PLK1 PBD block: inactive

Results for COC(=O)C(C)N1C(=O)S/C(=C/c2cc(C)n(-c3ccccn3)c2C)C1=O (stereo not drawn) ?
Sfp inh: inactive; HP1b binding inh: inactive; BAZ2B block: inconclusive; G9a inh: inconclusive; PLK1 PBD block: inactive; JMJD2A Tudor: inactive

What do the screens show for `C=CCN=C1NN=C(c2cc(C)n(CC=C)c2C)CS1`?
Sfp inh: inactive; HP1b binding inh: inactive; BAZ2B block: inconclusive; G9a inh: inconclusive; PLK1 PBD block: inactive; JMJD2A Tudor: inconclusive

Results for CCCC1CC(=O)OC1(C)C(=O)CSc1n[nH]c(-c2ccccc2)n1 (stereo not drawn) ?
Sfp inh: inconclusive; BAZ2B block: inactive; G9a inh: 11µM

Results for Cc1ccc(S(=O)(=O)N(C)C)cc1NC(=O)COC(=O)C1CCCC1 ?
HP1b binding inh: inactive; BAZ2B block: inactive; G9a inh: inactive; PLK1 PBD block: inactive; JMJD2A Tudor: 20µM

Results for COc1ccc2[nH]c3c(=O)n(CCCCC(=O)N4CCC(C(N)=O)CC4)c(=S)[nH]c3c2c1 ?
Sfp inh: inactive; HP1b binding inh: inactive; BAZ2B block: inactive; G9a inh: inconclusive; PLK1 PBD block: inactive; JMJD2A Tudor: 3.5µM

How did COc1ccc(N2CCN(C(=O)CCCOc3cc(=O)n(C)c4ccccc34)CC2)cc1 do in these assays?
Sfp inh: inactive; HP1b binding inh: inactive; BAZ2B block: inconclusive; G9a inh: 79µM; PLK1 PBD block: inactive; JMJD2A Tudor: inconclusive

What do the screens show for `Fc1cccc(NC(=S)N2CCc3ccccc32)c1`?
Sfp inh: inactive; HP1b binding inh: inactive; BAZ2B block: inactive; G9a inh: inconclusive; PLK1 PBD block: inactive; JMJD2A Tudor: inactive

How did COc1ccc(NC(=O)C2=C(C)C(=O)OC23CCN(C(C)C)CC3)cc1Cl do in these assays?
HP1b binding inh: inactive; BAZ2B block: inconclusive; G9a inh: inactive; JMJD2A Tudor: inactive

How did Cc1ccccc1C(=O)N1CCC(C(=O)Nc2ccc(S(=O)(=O)N3CCCC3)cc2)CC1 do in these assays?
Sfp inh: inactive; HP1b binding inh: inactive; BAZ2B block: inactive; G9a inh: inconclusive; PLK1 PBD block: 12µM; JMJD2A Tudor: inactive[11.4 µM]

Results for CCCCC(=O)Nc1nc(C)c(-c2csc(Nc3cc(OC)ccc3OC)n2)s1 ?
Sfp inh: inactive; HP1b binding inh: inconclusive; BAZ2B block: inconclusive; G9a inh: inconclusive; PLK1 PBD block: inactive; JMJD2A Tudor: inconclusive

Results for Cc1occc1C(=O)NNC(=S)NC(=O)COc1ccc(Cl)cc1Cl ?
Sfp inh: inactive; HP1b binding inh: inconclusive; BAZ2B block: inactive; G9a inh: 8.9µM; PLK1 PBD block: inactive; JMJD2A Tudor: inactive

How did C/C(N)=C(/C#N)C(=O)CSc1nc2ccc(C)cc2[nH]1 do in these assays?
Sfp inh: inactive; HP1b binding inh: inactive; BAZ2B block: inactive; G9a inh: 16µM; PLK1 PBD block: inactive; JMJD2A Tudor: inactive

What do the screens show for `Cn1c(Cc2ccccc2)nnc1SCCC(=O)Nc1ccccc1`?
Sfp inh: inactive; HP1b binding inh: inactive; BAZ2B block: inactive; G9a inh: 7.9µM; PLK1 PBD block: inactive; JMJD2A Tudor: inactive

How did CCOC(=O)c1[nH]cnc1C(=O)NC1CCN(C(=O)OC(C)(C)C)CC1 do in these assays?
HP1b binding inh: inactive; BAZ2B block: inconclusive; G9a inh: inactive[0.501 µM]; PLK1 PBD block: inactive; JMJD2A Tudor: inactive

What do the screens show for `Cc1nnc2c(N3CCN(c4ccccc4)CC3)nc3ccc(C(=O)c4ccccc4)cc3n12`?
HP1b binding inh: inactive; BAZ2B block: inactive; G9a inh: inactive; JMJD2A Tudor: inactive

What do the screens show for `O=C(C[n+]1ccc(CCSc2ccc(F)cc2)cc1)c1ccccc1`?
Sfp inh: 50.1µM; HP1b binding inh: 44.7µM; BAZ2B block: inactive; G9a inh: 22.4µM; PLK1 PBD block: 1.89µM; JMJD2A Tudor: inconclusive

Results for C[C@H](NC(=O)c1nc[nH]c1C(=O)N[C@@H](Cc1ccccc1)C(=O)OC(C)(C)C)C(=O)OCc1ccccc1 ?
Sfp inh: inactive; HP1b binding inh: inactive; BAZ2B block: inactive; G9a inh: inactive; PLK1 PBD block: inactive; JMJD2A Tudor: inactive

How did CCN(CC)CCC(c1ccc(N(C)C)cc1)c1c(OC)cc(OC)c2c(-c3ccccc3)cc(=O)oc12 (stereo not drawn) do in these assays?
Sfp inh: 56.2µM; HP1b binding inh: inconclusive; BAZ2B block: 31.6µM; G9a inh: inconclusive; PLK1 PBD block: inactive; JMJD2A Tudor: 22.4µM
